# JMJD2A Tudor inh: JMJD2A Tudor domain (human) inhibition. O75164. AlphaScreen JMJD2A-Tudor / H3K4me3 peptide binding. Potency, µM (series often up to 114 µM), without a hit: top-dose activity change, negative = inhibition, most hits filed as inhibitors. 4.4% of 390,000 active. AID 504339; further: on the % scale 0 is the no-effect control and ±100 the full control effect; nearly all actives have a fitted effect of over 50% in size
# Target sequence (O75164 whole entry, looked up, the tested form may be a part): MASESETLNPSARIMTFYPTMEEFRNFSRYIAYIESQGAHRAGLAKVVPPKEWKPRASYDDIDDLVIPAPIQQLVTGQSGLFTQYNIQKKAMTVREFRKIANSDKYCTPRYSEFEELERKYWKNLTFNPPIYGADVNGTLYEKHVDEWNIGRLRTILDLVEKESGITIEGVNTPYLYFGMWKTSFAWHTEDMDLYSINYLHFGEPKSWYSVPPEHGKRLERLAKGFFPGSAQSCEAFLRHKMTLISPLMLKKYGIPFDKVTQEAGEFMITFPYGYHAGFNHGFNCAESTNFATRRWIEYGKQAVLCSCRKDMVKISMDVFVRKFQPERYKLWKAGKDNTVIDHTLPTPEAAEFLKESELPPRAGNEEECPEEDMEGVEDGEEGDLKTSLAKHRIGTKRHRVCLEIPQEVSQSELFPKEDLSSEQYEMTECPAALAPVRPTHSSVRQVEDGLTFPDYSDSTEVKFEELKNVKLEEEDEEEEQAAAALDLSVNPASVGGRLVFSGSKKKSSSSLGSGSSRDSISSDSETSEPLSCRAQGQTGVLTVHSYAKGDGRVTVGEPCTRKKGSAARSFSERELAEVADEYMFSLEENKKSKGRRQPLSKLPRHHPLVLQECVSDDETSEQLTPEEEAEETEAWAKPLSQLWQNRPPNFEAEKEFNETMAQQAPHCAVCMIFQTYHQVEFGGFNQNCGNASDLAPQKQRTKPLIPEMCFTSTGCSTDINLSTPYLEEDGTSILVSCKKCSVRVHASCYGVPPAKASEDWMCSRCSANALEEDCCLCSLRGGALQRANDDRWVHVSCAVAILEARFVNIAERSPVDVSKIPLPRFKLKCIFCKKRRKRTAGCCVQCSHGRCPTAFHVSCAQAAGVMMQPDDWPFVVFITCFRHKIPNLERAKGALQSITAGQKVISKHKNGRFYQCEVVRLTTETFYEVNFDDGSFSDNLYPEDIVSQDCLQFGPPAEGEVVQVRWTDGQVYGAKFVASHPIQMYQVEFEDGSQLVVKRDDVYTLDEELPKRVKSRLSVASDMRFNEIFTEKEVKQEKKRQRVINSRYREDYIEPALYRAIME
# BAZ2B inh: BAZ2B (human) inhibition; Q9UIF8; AlphaScreen BAZ2B-H3K14Ac peptide displacement; Potency, µM (series often up to 114 µM), for inactives: top-dose activity change, negative = inhibition, actives largely listed as inhibitors; 4.4% of 360,000 active; further: on the % scale 0 is the no-effect control and ±100 the full control effect; nearly all actives have a fitted effect of over 60% in size
#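 Compounds, titrated to a top concentration of 110 uM, were incubated 30 min at room temperature with preformed BAZ2B/acetyl-K14 H3 peptide complex (50 nM each). Proximity signal was measured by AlphaScreen after 20 min with beads.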
# G9a block: G9a (human) methyltransferase inhibition | Q96KQ7 | G9a H3K9 monomethylation, AlphaScreen, 2 h | Potency, µM (titrated, usually from 102 µM), for inactives: at the top dose activity, negative = inhibition, actives largely listed as inhibitors | 8.8% of 350,000 active | AID 504332; further: on the % scale 0 is the no-effect control and ±100 the full control effect; nearly all actives have a fitted effect of over 75% in size
#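 Compounds were preincubated with 20 nM G9a for 15 min, after which biotinylated H3K9 peptide (500 nM) and SAM (20 uM) started a 2 h room-temperature reaction. Monomethylated product was quantified by antibody-based AlphaScreen chemiluminescence.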
# HP1b chromo inh: inhibitors of HP1-beta chromodomain binding to methylated histone tails; P83916; AlphaScreen HP1-beta / biotin-H3K9me3 peptide binding; Potency, µM (highest dose often 114 µM), for the others: at the top dose activity change, negative = inhibition, actives largely listed as inhibitors; 0.56% of 390,000 active; AID 540317; further: nearly all actives have a fitted effect of over 70% in size
#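 HP1-beta protein (50 nM final) preincubated 30 min at room temperature with biotinylated H3(1-18)K9me3 peptide (50 nM) in PBS pH 7.4, 0.01% Tween-20, then compound added for 30 min. AlphaScreen streptavidin donor/nickel chelate acceptor beads (10 ug/mL final), 30 min dark, luminescence read.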
# Sfp PPTase inh: Sfp phosphopantetheinyl transferase inhibition. 3.5% of 310,000 active. AID 1490. Potency, µM, without a hit: largest response in the series, negative = inhibition, hits mostly inhibitors. Biochemical Sfp PPTase activity, qHTS;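 further: the enzyme is Sfp with the accession as filed and its product quenches rhodamine fluorescence; 0% = enzyme reaction without inhibitor and -100% = no enzyme wells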
#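 Sfp 15 nM + cpd, 15 min RT; start w/ rhodamine-CoA 5 uM, BHQ-2-YbbR 12.5 uM (final); 50 mM Hepes pH 7.6, 10 mM MgCl2, 0.01% NP-40, 0.01% BSA; read 525/598 nm at 0 and 30 min.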
# * marks the source's active call; other numbers are inactive results; u = inconclusive; x = no result given; [ ] = another dose, or the depositor's remark. Compounds with a hit are over-represented: about 12% of the library has one in this group of screens. The call rests on the fitted dose curve; in most records, active means well fitted curve in the direction sought with a large enough effect; inconclusive means small, poorly fitted or top-dose-only effect, or another doubt; inactive means no such curve, though single readings can be large; an effect the other way counts as inactive or inconclusive. Potency means the concentration at half of the fitted maximal effect.
SMILES,JMJD2A Tudor inh,BAZ2B inh,G9a block,HP1b chromo inh,Sfp PPTase inh
O=C(NNc1cc(Cl)cc(Cl)c1)c1cccs1,-8.3%,-16.1%,28.2µM*,46.5%,-7.3%
Cc1ccc2c(c1)C(c1ccccc1)C(=O)O2 (stereo unspecified),u,-15.9%,-46.6%,-9.8%,50.1µM*
O=C(NC(=S)Nc1cccc(O)c1)c1ccco1,-16.9%,-20.0%,50.1µM*,14.1%,u
COc1ccc(-n2cc(-c3ccccc3)c3c(SC(C)C(C)=O)ncnc32)cc1 (stereo unspecified),-16.0%,-3.5%,38.2%[59 µM],44.1%,x
COc1cc(/C=C2/C(=N)N3C(=NC2=O)SN=C3S(=O)(=O)C(C)C)ccc1OS(=O)(=O)c1ccccc1,x,u,0.7%[59 µM],x,56.2µM*
COc1ccc(/C=C2\CCCc3c2nc2ccccc2c3C(=O)O)cc1OC,x,-22.4%,28.2µM*,x,35.5µM*
CC[n+]1cc(-c2ccccc2)nc(N2CCOCC2)n1,31.6µM*,-5.4%,10µM*,6.5%,1.6%
CCOC(=O)c1c(NC(=O)/C=C/c2ccc(C)cc2)sc(C(C)=O)c1C,-10.1%,10.9%,u,35.9%,x
CCOC(=O)C1CCN(c2cc3c(cc2NC(=O)c2ccc(F)cc2)n(C)c(=O)n3C)CC1,-29.3%,u,10.1%[0.0925 µM],36.1%,-1.0%
CCC(Sc1nc(-c2ccccc2)[nH]c1S(=O)(=O)c1ccc(C)cc1)C(=O)O (stereo unspecified),-11.6%,-12.6%,12.6µM*,39.1%,x
COc1cccc(-c2cncnc2NCc2ccc(OC)cc2OC)c1,x,x,x,x,-10.8%
Cc1cccc(C(=O)NNC(=O)c2csc(N3CCOCC3)n2)c1C,-6.8%,10.0%,3.0%[12.7 µM],39.7%,x
CCOC(=O)[C@@H]1[C@H]2COc3ccccc3[C@H]2N2C(=O)N(c3cccc(F)c3)C(=O)[C@]12C,-16.4%,-1.5%,10.6%,46.7%,8.2%
O=C1C=CC(=O)c2c(O)c(Cl)c(Cl)c(O)c21,x,x,x,x,11.2µM*
Cn1cc(C=C2C(=O)CC(C)(C)CC2=O)c2ccccc21,u,u,44.7µM*,-14.5%,-15.6%
CC1(C)CC(=O)c2c(-c3cccs3)n[nH]c2C1,17.9%,-3.9%,-30.5%[59 µM],25.1%,-2.5%
O=[N+]([O-])c1cc(-c2ncccn2)c([N+](=O)[O-])s1,-23.7%,u,28.2µM*,19.7%,u
CC(Oc1ccccc1)C(=O)NC1=NCCS1 (stereo unspecified),31.6µM*,-28.3%,u,17.7%,10.1%
COc1ccc(-n2nc(C(=O)NCC(=O)N(C)Cc3ccccc3)c3ccccc3c2=O)cc1OC,-20.5%,5.9%,-9.1%,-3.8%,37.4%
COc1ccc(/C=C2\C(=O)ON=C2c2cccc([N+](=O)[O-])c2)cc1,x,u,17.8µM*,x,56.2µM*
COc1cccc(C2c3cc4c(cc3OC(NNC(N)=O)C2C)OCO4)c1O (stereo unspecified),u,x,x,-13.0%,x
COc1ccc(-c2nc(SC(CC(=O)NCCN3CCOCC3)c3cccs3)n[nH]2)cc1 (stereo unspecified),15.8%,x,-64.3%,22.5%,13.2%
CCc1cccc(CC)c1NC(=S)NCCc1c(C)[nH]c2ccccc12,44.7µM*,31.6µM*,44.7µM*,-16.4%,13.9%
CCCCn1cnc2c(=S)nc(N)[nH]c21,11.2µM*,u,6.31µM*,-13.1%,14.1µM*
O=C(NNC(=S)Nc1ccccc1)c1cccs1,-22.6%,7.5%,u,24.0%,18.5%
Cc1ccc2cc(COC(=O)c3ccncc3)c(=O)[nH]c2c1,-13.5%,12.1%,50.1µM*,7.9%,-9.0%
Cc1ccc(C2CC(=O)NC(SCCC(C)C)=C2C#N)cc1 (stereo unspecified),-1.4%,-3.3%,31.6µM*,u,44.7µM*
O=C(O)c1csc(-c2cccs2)n1,-7.5%,-17.6%,79.4µM*,21.6%,13.9%

# Source: PubChem BioAssay
